Active and inactive are the calls of the source. Rule as the data show it: active = log2 fold change growth below about -1.8; inactive = the rest.
Experiment: anthelmintic activity against nematode growth – whole organism, log2 fold change (AID 1259336);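 also: growth scored by imaging after five days at 20 °C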
Settings: C. elegans growth, anthelmintic screen; stronger effect = lower value

log2 fold change growth, inactive:
COc1ccc(N(CCc2cccc(C)n2)C(=O)C2CCCCC2)cc1 -0.0192
c1csc(-c2cnc3sc(NCC4CCOCC4)nn23)c1 -0.257
CCc1cc(=O)n(C)c(S[C@@H](C)C(=O)Nc2ccc(F)cc2)n1 -0.417
CCCCc1ccc(C(=O)Nc2nccc3ccccc23)nc1 0.243
c1ccc(Oc2ccc(-c3cc(CN4CCOCC4)[nH]n3)cc2)cc1 0.284
CCNC(=O)[C@H](C)Nc1nc(-c2cccnc2)nc2sc(C)c(C)c12 0.136
c1ccc(Oc2ccc(-c3cc(N4CCNCC4)n[nH]3)cc2)cc1 0.489
NS(=O)(=O)c1cccc(-c2ccc3ncc(N4CCOCC4)nc3c2)c1 -0.363
CNc1snc(C)c1C(=O)NCCOc1ccc(OC)cc1 -0.0598
CCN(CC)CCCN1CCN(C(=O)c2cccc(-c3noc(C(F)(F)F)n3)c2)CC1 -0.0333
CC[C@H](Sc1nc2ccccc2o1)C(=O)Nc1nccs1 -0.397
COc1ccc(Oc2ccc([C@@H](C)N(C)c3ncc4c(N)nc(N)nc4n3)cc2)cc1 0.282
CCOc1ccc(OCC(=O)Nc2cc(C)cc(C)c2)cc1 -0.0899
Nc1ncnc2c1c(Cc1cccc3ccccc13)nn2CC1CCNCC1 -0.11
FC(F)(F)c1cc(NCCc2ccccc2)nc(-c2ccccn2)n1 -0.968
CC[C@H](CO)NCCN[C@H](CC)CO -0.0318
CN1CCC(c2cc(-c3ccncc3)c(-c3ccc(F)cc3)[nH]2)CC1 -0.12
c1ccc(Oc2ccc(-c3cc(N4CCOCC4)n[nH]3)cc2)cc1 0.348
CCN(CC)S(=O)(=O)c1ccc(C(=O)Nc2cc(C)nn2-c2nc(C)c(C)c(=O)[nH]2)cc1 0.269
COc1cccc(-c2cc3c(Nc4cccnc4)nccc3[nH]2)c1 0.319
COc1ccc(C2=NCCN2)cc1-c1cn(-c2cccc(C3=NCCN3)c2)nn1 0.077
O=C(N[C@H](Cc1ccccc1)C(=O)Nc1ccccc1N1CCOCC1)c1cccs1 0.306
COc1ccc(Nc2ccccc2NC(=O)c2ccc(=O)[nH]c2)cc1 -0.31
Cc1cc(=O)[nH]c(-n2nc(C)cc2C)n1 0.36
Nc1nccc2ccc(Oc3ccncc3)cc12 0.145
Cc1nnc(NC(=O)c2cn(-c3ccccc3)nc2-c2ccccc2C)o1 -0.302
CCn1cnc2c(Nc3cc(F)cc(F)c3)nc(C#N)nc21 -0.053
CC(=O)Nc1ccc(-c2noc(C[C@H]3CCCN(Cc4cccc(F)c4C)C3)n2)cc1 0.251
O=C(Nc1cccc(Cl)c1)c1cnc(N2CCN(c3ccncc3)CC2)c(Cl)c1 -0.57
N#CCN(CCCCN1CCN(c2ccc(F)cc2)CC1)C(=O)OCc1ccccc1 0.194
O=C(C1CCCCC1)N1CC(=O)N2CCc3ccccc3[C@@H]2C1 0.303
O=C(C1CCN(c2cc(-n3cccc3)ncn2)CC1)N1CCc2ccccc2C1 -0.11
COc1ccc(OC)c(NCc2ccc3nc(N)nc(N)c3c2Cl)c1 0.162
COc1cccc(OC)c1C(=O)Nc1ccc(Cl)c(-c2nc3ccccc3s2)c1 -0.202
C[C@H](c1ccc2c(c1)CCCC2)N(C)c1ncc2c(N)nc(N)nc2n1 0.0756
CC(C)(C(=O)Nc1ccc(F)cc1)n1cc(-c2ccccc2F)cn1 0.0447
COc1ccc(C2=NN(C3CCCCCC3)C(=O)[C@@H]3CC=CC[C@H]23)cc1OCCCCOc1ccc(-c2nn[nH]n2)cc1 -0.0946
CC(C)[C@H](Oc1cccc2ccccc12)C(=O)O 0.534

— PubChem BioAssay AID1259336 (Sattelle Laboratory, UCL Respiratory, Division of Medicine, …, 2017)
